Data as given in PubChem BioAssay (NCI).
Compounds without any hit were thinned out: in the full panel of roughly 83,000, 20% have a hit.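 Activity criterion: percent growth below 10, measured after cells in 96-well plates were exposed to a single compound concentration for 48 hours.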 Values without a mark were called inactive. Activity calls are given as the source filed them.

Columns and labels:
Experiment in all cases: NCI-60 one-dose screen, 48 h (100 = growth as untreated, 0 = no growth, -100 = all killed)
Details in all cases: 10 µM unless noted
[1] = tested on: NCI-H23 lung
[2] = tested on: NCI-H226 lung
[3] = tested on: NCI-H322M lung
[4] = tested on: HOP-62 NSCLC
[5] = tested on: NCI-H460 lung
[6] = tested on: HOP-92 NSCLC
[7] = tested on: NCI-H522 lung
[8] = tested on: A549/ATCC NSCLC
[9] = tested on: 786-0 renal
[10] = tested on: COLO 205 colon
[11] = tested on: DU-145 prostate
[12] = tested on: K-562 leukemia
[13] = tested on: MALME-3M melanoma
[14] = tested on: MDA-MB-231 breast
[15] = tested on: RXF 393 renal
[16] = tested on: SF-268 CNS
[17] = tested on: SF-539 CNS
[18] = tested on: UACC-257 melanoma
[19] = tested on: M14 melanoma
[20] = tested on: SF-295 CNS

Compound | growth [1] [%] | growth [2] [%] | growth [3] [%] | growth [4] [%] | growth [5] [%] | growth [6] [%] | growth [7] [%] | growth [8] [%] | growth [9] [%] | growth [10] | growth [11] [%] | growth [12] [%] | growth [13] [%] | growth [14] [%] | growth [15] | growth [16] [%] | growth [17] [%] | growth [18] [%] | growth [19] [%] | growth [20] [%]
O=Cc1ccc(F)cc1 | 105 | 94.7 | 90.6 | 108 | 93.9 | 103 | 97.8 | 108 | 102 | 111% | 109 | 127 | 85.1 | 97.1 | 86.9% | 109 | 101 | 106 | 106 | 
c1ccc(-c2ccc3ccccc3c2)cc1 | 100 | 80.4 | 85 | 85.3 | 102 | 77 | 57.1 | 84.2 | 112 | 96.3% | 106 | 111 | 84.1 | 91 | 103% | 89.9 |  | 94.7 | 103 | 102
Nc1ccc2ccccc2c1-c1c(N)ccc2ccccc12 | 41.6 | 73.5 | 39.7 | 43 | 20.2 | 52.9 | 37.1 | 19.9 | 49.3 | 5.44% (active) | 25.8 | 18.7 | 42.4 | 43 | 6.23% (active) | 54.1 |  | 18 | 19.5 | 13.8
O=C(NC(=S)N1CC=CCC1)c1ccccc1 | 107 | 104 | 116 | 109 | 113 | 104 | 77.3 | 103 | 111 | 118% | 129 | 111 | 100 | 104 | 128% | 108 |  | 105 | 95.8 | 111
O=C(Nc1ccc([N+](=O)[O-])cc1)C(=O)Nc1ccc([N+](=O)[O-])cc1 | 100 | 96.9 | 101 | 81 | 103 | 95.4 | 77.3 | 67.7 | 110 | 101% | 110 | 106 | 105 | 98.1 | 109% | 100 |  | 77.7 | 104 | 102
Cc1cccnc1NC1OC(=O)c2ccccc21 (centres undefined) | 100 | 98.6 | 96.2 | 99.7 | 105 | 119 | 88.6 | 96.2 | 99.6 | 101% | 102 | 101 | 93.7 | 115 | 118% | 124 | 109 | 100 | 95.7 | 
CC(CO)(CO)C(=O)O | 110 | 96.8 | 99.3 | 95.7 | 105 | 86.3 | 101 | 102 | 105 | 109% | 105 | 101 | 90.4 | 108 | 99.5% | 104 | 97.9 | 98.4 | 103 | 
Nc1nc2nnc(-c3ccccc3)c(-c3ccccc3)n2n1 | 97.2 | 88.3 | 110 | 16.7 | 100 | 61.4 | 109 | 101 | 111 | 101% | 98.8 | 96.3 | 125 | 88.7 |  | 103 | 80.9 | 103 |  | 71
O=C(c1ccccc1O)N1CCCC1 | 99.3 | 94.5 | 101 | 89.7 | 105 | 94.5 | 76.1 | 74.9 | 95.9 | 103% | 115 | 89.1 | 104 | 105 | 106% | 106 |  | 80.2 | 96.4 | 96.6
CC1=CC(=Nc2ccc(N(C)C)cc2)C=C(C)C1=O | 66.2 | 83.5 | 95.8 | 86 | 102 | 48.6 | 94.4 | 77.9 | 95 | -14.5% (active) | 101 | 75.1 | 92.6 | 64 | 65.1% | 88.6 |  | 77.5 | 91.9 | 97.3
Nc1c(Br)cc(O)c2c1C(=O)c1ccccc1C2=O | 32.8 | 108 | 98.7 | 117 | 102 | 70.9 | 54 | 96.1 | 106 | 135% | 91.6 | 66.3 | 89.5 | 77.5 | 80.5% | 60.3 |  | 89.1 |  | 114
CSc1nsc(N)n1 | 97.9 | 103 | 87.9 | 90 | 97.3 | 95.6 | 90.3 | 92 | 106 | 99.4% | 115 | 113 | 93.5 | 95.9 | 108% | 104 |  | 99.9 | 97.6 | 101
S=c1nc(-c2ccccn2)c(-c2ccccn2)n[nH]1 | 100 | 101 | 103 | 110 | 112 | 66.2 | 82.7 | 105 | 98.4 | 115% | 103 | 105 | 89.6 | 118 | 118% | 102 | 111 | 107 | 98.3 | 
O=C1NC(=O)C(c2ccccc2)O1 (centres undefined) | 102 | 105 | 98.9 | 104 | 109 | 104 | 90.2 | 100 | 90.3 | 108% | 119 | 92.6 | 100 | 122 | 121% | 115 | 96.4 | 98.8 | 100 | 
Cc1ccnc(Nc2nc3ccccc3[nH]2)n1 | 104 | 108 | 103 | 97.4 | 100 | 99.5 | 103 | 108 | 94 | 113% | 123 | 97.8 | 104 | 109 | 116% |  | 98 | 105 |  | 102
Cn1c(=O)c2[nH]c(CC(=O)O)nc2n(C)c1=O | 100 | 90.9 | 99.6 | 97.2 | 110 | 113 | 86.4 | 91.4 | 106 | 109% | 108 | 105 | 99.4 | 100 | 104% | 101 |  | 96.9 | 104 | 101
O=C1NCC2CCCC1C2 (centres undefined) | 105 | 104 | 96.8 | 115 | 120 | 130 | 90.3 | 97.6 | 99.5 | 119% | 113 | 106 | 109 | 102 | 103% | 103 | 111 | 81.7 |  | 
